Results from PubChem BioAssay.
Activity calls are given as the source filed them.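 How the source made its calls: active means compounds that lower survival of DLD-1 colon cancer cells in the luminescence readout, no cutoff given; inactive means the rest.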

Assay: NPC library primary testing for decreased DLD-1 cell viability via CellTiter-Glo (AID 1117346)
Conditions: DLD-1 viability, CellTiter-Glo luminescence; at 20 µM (top of the series)

SMILES | viability decrease (inhibition)
CC(O)CCCCn1c(=O)c2c(ncn2C)n(C)c1=O (centres undefined) | 6.4% (inactive)
O=C(O)C(Cc1cc(I)c(O)c(I)c1)c1ccccc1 (centres undefined) | 14.4% (inactive)
CCC(C(=O)O)c1ccc(N2Cc3ccccc3C2=O)cc1 (centres undefined) | -10% (inactive)
O=C(N/N=C/c1ccccc1O)c1ccncc1 | 57.8% (active)
CC12CCC(C[N+](C)(CCC[N+](C)(C)C)C1)C2(C)C (centres undefined) | -4% (inactive)
CC1(C)OC[C@@H](COC(=O)CCc2ccc(OC[C@@H](O)CNCCNC(=O)N3CCOCC3)cc2)O1 | 44% (inactive)
O=C(Nc1ncc([N+](=O)[O-])s1)c1cccs1 | 67.5% (active)
COc1cc(NS(=O)(=O)c2ccc(N)cc2)nc(C)n1 | 6.1% (inactive)
Cc1ccc(S(=O)(=O)NC(=O)NC2CCCCC2)cc1 | -1.8% (inactive)
C=CCOc1cc(Cl)ccc1C(=O)NCCN(CC)CC | -3.9% (inactive)
COc1cc(/C=C/C(=O)O[C@H]2CC[C@]34C[C@]35CC[C@]3(C)[C@@H]([C@H](C)CCC=C(C)C)CC[C@@]3(C)[C@@H]5CC[C@H]4C2(C)C)ccc1O | -6.9% (inactive)
C[C@@H](O)[C@H](N)C(=O)O | 12.6% (inactive)
CCOc1ccccc1O[C@H](c1ccccc1)[C@H]1CNCCO1 | 18.8% (inactive)
O=C(/C=C/c1ccccc1)OCc1ccccc1 | 7.4% (inactive)
CN[C@H](CC(C)C)C(=O)N[C@H]1C(=O)N[C@@H](CC(N)=O)C(=O)N[C@H]2C(=O)N[C@H]3C(=O)N[C@H](C(=O)N[C@H](C(=O)O)c4cc(O)cc(O)c4-c4cc3ccc4O)[C@H](O)c3ccc(c(Cl)c3)Oc3cc2cc(c3O[C@@H]2OC(CO)[C@@H](O)[C@H](O)[C@@H]2O[C@H]2C[C@](C)(N)[C@H](O)[C@H](C)O2)Oc2ccc(cc2Cl)[C@H]1O (some centres undefined) | -10% (inactive)
O=C(OCC(O)CO)c1ccccc1Nc1ccnc2c(C(F)(F)F)cccc12 (centres undefined) | -17.2% (inactive)
CCN1CCCC1=O | -9.9% (inactive)
NC(=O)NC1N=C([O][Al])NC1=O (centres undefined) | -4.5% (inactive)
CC1CCCCN1CCCOC(=O)c1ccc(OC2CCCCC2)cc1 (centres undefined) | 94.7% (active)
NC[C@H]1O[C@H](O[C@H]2[C@@H](O)[C@@H](O[C@H]3O[C@H](CO)[C@@H](O)[C@H](N)[C@@H]3O)[C@H](N)C[C@@H]2N)[C@H](N)C[C@H]1O | -15.9% (inactive)

SMILES | viability decrease (inhibition)
O=P(O)(O)C(Sc1ccc(Cl)cc1)P(=O)(O)O | 2% (inactive)
Cc1onc(-c2c(Cl)cccc2Cl)c1C(=O)Cl | -2.5% (inactive)
Cc1cccc(N(C)C(=S)Oc2ccc3c(c2)CCC3)c1 | 55.5% (active)
CCCCCCCCCCCCCCCCCCO | -5.65% (inactive)
Oc1ccc(Cl)cc1Sc1cc(Cl)ccc1O | 103% (active)
CC1CN(c2cc3c(cc2F)c(=O)c(C(=O)O)cn3-c2ccc(F)cc2F)CCN1 (centres undefined) | -0.2% (inactive)
CCCCCCCCCCCCCCCC(=O)OC(C)C | -1.5% (inactive)
CC(=O)Oc1ccc(C2(c3ccc(OC(C)=O)cc3)Oc3ccccc3NC2=O)cc1 | 52.2% (active)
CC(=O)Nc1ccn(C2COC(COC(=O)c3ccccc3)O2)c(=O)n1 (centres undefined) | 29.9% (inactive)
CCc1cc(S(=O)(=O)O)c2cc(C(C)C)cccc1-2 | -14.2% (inactive)
CCCc1ncc(C(=O)O)s1 | -6.8% (inactive)
CN1C(CSCC(F)(F)F)Nc2cc(Cl)c(S(N)(=O)=O)cc2S1(=O)=O (centres undefined) | -7.1% (inactive)
CCCCCC[C@@H](CCC)C(=O)O | 16.9% (inactive)
Cc1ccccc1C(=O)Nc1ccc(C(=O)N2CCCC(N(C)C)c3ccccc32)cc1 (centres undefined) | 59% (active)
Cn1c(=O)c2[nH]c(Br)nc2n(C)c1=O | -0.15% (inactive)
CN1CC(=O)NC1=N | -6.6% (inactive)
C=CCN1CCc2nc(N)sc2CC1 | -3.4% (inactive)
CO/N=C(\C(=O)O)c1csc(NC(=O)CCl)n1 | -2.1% (inactive)
Cc1cc(CC(=O)O)c(C)n1-c1ccc(Cl)cc1 | -14.3% (inactive)
